# Bioassay records from PubChem.
# Compounds with a hit are over-represented: about 4% of the library has one in this group of screens.
# ADAM10 inh: ADAM10 inhibition, QFRET primary screen; O14672; recombinant ADAM10, EDANS/DABCYL FRET peptide cleavage, 3 h; inhibition, % at 7 µM; 0.62% of 370,000 active;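 active means inhibition above a per-campaign cutoff equal to the mean of compounds falling between control-based bounds plus 3 SD, cut at about 20% in these data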;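 further: 0% = DMSO wells while the 100% control is not disclosed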
# NR3A LBD binder: NR3A (human) ligand-binding domain modulation. NR3A LBD differential scanning fluorimetry, Tm shift; 0% = protein alone, 100% = glycine-bound protein. Tm shift relative to glycine control, % at 25 µM. 2.5% of 340,000 active. AID 1259313;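 active means melting temperature shift of at least 10% of the positive control shift, at one fixed dose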
# aDG glyco up: alpha-DG glycosylation activation. Pro5-aDG cells, alpha-DG glycosylation AlphaScreen (IIH6); 0% Pro5, 100% B10-LARGE cell signal. activation, % at 10 µM. 0.22% of 360,000 active;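 active means activation of at least 8% versus controls, or a plate z-score of at least 8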;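 further: Pro5 are CHO cells carrying HIG-tagged alpha-DG that lacks glycosylation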
# FAS TE block: blocks the thioesterase domain of human fatty acid synthase | recombinant FAS-TE, OMFH fluorogenic substrate, fluorescence endpoint | AID 602261 | P49327 | inhibition, % at 15 µM | 0.67% of 360,000 active;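 active means compounds whose normalised, plate-corrected inhibition of enzyme fluorescence in the single-dose primary screen is 50% or more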;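 further: 0% = DMSO with enzyme and 100% = substrate without enzyme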
# ADAM17 inh: inhibits human ADAM17. recombinant ADAM17, EDANS/DABCYL FRET peptide cleavage. inhibition, % at 6.95 µM. 0.83% of 370,000 active. AID 720648;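 active means inhibition above the mean of compounds lying between control limits plus 3 SD, set per campaign, cut at about 8.5% in these data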;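 further: 0% = DMSO-only wells as the low control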
# Starred values were filed as active, the others as inactive; x = not tested or not shown.
SMILES,ADAM10 inh,NR3A LBD binder,aDG glyco up,FAS TE block,ADAM17 inh
COc1ccc(Cn2c(C)nc([N+](=O)[O-])c2SCC(=O)O)cc1[N+](=O)[O-],2.1,0.6,0.4,0.1,-0.5
COc1ccc(-c2csc(NC(=O)Nc3ccccc3)n2)cc1,6.1,25.6*,0.0,-1.4,-4.0
O=C(c1cc(-c2cccs2)on1)N1CCN(c2ccccc2)CC1,x,0.0,-0.1,9.6,x
Cc1ccc(CSc2nnc(-c3ccc(NS(=O)(=O)c4ccccc4)cc3)o2)cc1,18.1,16.3*,0.0,19.4,8.6
C[C@]12CC(O)C3C(CCC4=CC(=O)CC[C@@]43C)C1CCC2c1csc(-c2ccccc2)n1 (some centres not stated),4.0,13.3*,0.7,41.8,-7.7
CCCCN(Cc1ccccc1)C(=O)C1CCCN(S(=O)(=O)c2cnc[nH]2)C1 (configuration not stated),-2.5,-1.2,0.0,-11.9,-0.2
O=C(Cn1c(=O)oc2ccccc21)Nc1nc(-c2ccc(Br)cc2)cs1,4.8,14.6*,-0.1,-16.3,-1.3
COc1ccc(NC(=O)c2cccc(OC(F)F)c2)cc1Cl,4.6,31.3*,0.5,18.1,0.9
C=C(CN(C)C)C(=O)c1ccc(C)cc1C,-12.2,14.0*,-0.4,-5.6,-0.8
O=C(/C(=N/N=C/c1ccc(O)c(O)c1O)c1ccccc1)c1ccccc1,16.7,18.1*,-0.3,21.9,7.8
COc1ccc(-c2noc(N(C)CC(=O)Nc3cccc(C(F)(F)F)c3)n2)cc1,16.8,10.1*,0.0,36.3,5.5
CCOC(=O)C1(C/C(C)=N/NC(N)=O)CC(C)(C)OC1=O (configuration not stated),-11.3,-0.3,-0.1,-15.0,-6.9
COc1ccccc1NC(=S)N(Cc1ccccc1)Cc1ccccn1,-4.8,13.4*,0.3,4.3,1.0
CC(=O)N1CCN(c2ccc(S(=O)(=O)NCCN(C(C)C)C(C)C)cc2[N+](=O)[O-])CC1,-0.3,-0.5,-0.2,-14.2,1.5
Cc1[nH]c2ccccc2c1/C=N/NC(=O)c1ccc(N)cc1,-1.3,11.5*,0.0,-6.3,-4.6
C=CCn1c(-c2ccoc2C)n[nH]c1=S,2.7,0.7,-0.1,-11.3,-5.2
CCOC(=O)c1c(-c2cccc([N+](=O)[O-])c2)cn2ccccc12,1.9,-16.1,0.1,22.4,-0.6
C=CCn1c(=NC(=O)c2ccc(S(=O)(=O)N3CCc4ccccc4C3)cc2)sc2cc(S(N)(=O)=O)ccc21,-207.2,18.7*,-0.2,24.7,-45.9
O=C(Cn1c2c(sc1=O)C1c3ccccc3OCC1CS2)Nc1ccc(Cl)cc1 (configuration not stated),0.9,13.1*,0.4,15.7,-2.3
CS(=O)(=O)N(CC(=O)NCCc1ccccc1)c1cccc([N+](=O)[O-])c1,3.9,1.2,0.5,7.3,0.9
CCCCCCOC(=O)C1=C(C)NC(=O)NC1c1ccc2c(c1)OCO2 (configuration not stated),0.6,0.3,-0.1,8.8,2.2
CCCn1c(=S)[nH]c2cc(C(=O)N3CCN(C4CCCCC4)CC3)ccc2c1=O,7.2,14.8*,0.4,32.6,2.1
CC(C)c1onc(C(=O)Nc2ccc3c(c2)OCO3)c1[N+](=O)[O-],x,-14.1,0.0,-1.8,x
Cc1csc(NC(=O)c2sc3nc(-c4cccs4)ccc3c2N)n1,x,28.4*,x,x,x
COc1cccc(CNC(=O)c2ccccc2NC(=O)C2=C(C)OCCS2)c1OC,2.5,112.0*,0.0,1.0,-1.1
SMILES,ADAM10 inh,NR3A LBD binder,aDG glyco up,FAS TE block,ADAM17 inh
O=C(CNC(=S)N(Cc1ccccc1F)C1CCCCC1)NC1CC1,1.2,11.2*,-0.1,-1.0,-2.9
COc1cc([N+](=O)[O-])cc(/C=N/NC(=O)C(C)Nc2cccc3ccccc23)c1O (configuration not stated),-29.9,5.9,-0.1,8.2,-6.8
Nc1nonc1-n1nnc(C(=O)N/N=C/c2ccncc2)c1CSc1ccccc1,-0.5,11.2*,0.2,7.3,-3.9
CCOC(=O)c1nc(Nc2cc(Cl)ccc2OC)c2ccccc2n1,8.8,10.0*,-0.2,14.2,-0.9
CC[C@@]12C(=O)N(c3cccc(Cl)c3)C(=O)N1[C@H](c1ccc(Br)cc1)[C@@H]1C(=O)N(C(C)(C)C)C(=O)[C@@H]12,13.5,-4.6,-0.1,56.2*,4.7
Nc1[nH]n(-c2ccccc2)c(=O)c1N=Nc1ccccc1,0.5,-3.8,-0.4,15.9,-0.6
Cc1cccc(S(=O)(=O)c2c(N)n(/N=C/c3ccco3)c3nc4ccccc4nc23)c1,-172.5,8.2,0.0,39.3,-56.9
CSc1sc(C(=O)NC(=O)NCc2ccncc2)c(C)c1-c1ccon1,-14.8,1.2,-0.1,22.9,-5.0
O=C(O)c1cccc(-c2ccc(/C=N/Nc3ccc([N+](=O)[O-])cc3)o2)c1,7.9,11.7*,-0.1,2.2,3.1
COc1cc(NC(=O)CN2CCN(c3ccccc3F)CC2)c(C)cc1[N+](=O)[O-],-4.2,14.8*,0.0,-4.2,-7.7
O=C1NN(c2ccccc2)C(=O)/C1=C/c1ccc(Sc2ccc(Cl)cc2)o1,11.8,-2.3,2.6*,-0.7,-2.8
O=S(=O)(NN=Cc1ccc(O)cc1O)c1cc(Cl)c(Cl)cc1Cl,-21.0,21.8*,-0.1,2.1,-8.3
Cc1cc(C(=O)N2CCN(S(=O)(=O)c3ccc(C)c(C)c3)CC2)no1,-0.6,52.7*,-0.1,-1.2,-1.4
Cc1ccc(S(=O)(=O)c2c(N)n(/N=C/c3ccco3)c3nc4ccccc4nc23)cc1,-207.3,5.9,0.1,34.2,-50.3
C/C(=N\NC(=O)c1ccccc1O)C1C(=O)c2ccccc2C1=O,0.0,11.8*,-0.3,15.5,3.2
CC(=O)C12CCCCC1CC1[C@@H]3CC(C)C4=CC(=O)CC[C@]4(C)C3CC[C@@]12C (some centres not stated),-1.1,22.0*,-0.1,26.2,-4.0
COc1ccc(C(=O)Nc2nc(-c3ccc([N+](=O)[O-])cc3)c(-c3ccccc3)s2)cc1,-15.1,1.7,-0.4,11.5,-3.1
O=C(Nc1ccccc1)c1cc2ccc3ccccc3c2s1,6.9,33.0*,0.2,11.9,-1.9
CC(C)(COC(=O)c1ccccc1)N1CC2CCC(C1)O2,-18.8,-2.8,-0.1,-5.3,-1.9
COc1cc(OC)cc(C(=O)NCC(=O)NCCN2C(=O)S/C(=C\c3ccccc3Cl)C2=O)c1,2.0,-1.3,0.1,22.9,-0.3
Cc1cc(C(=O)NC2CC(C)(C)Cc3c2cnn3-c2cccc(F)c2)nn1C (configuration not stated),-7.1,11.7*,0.1,-2.5,-3.2
COc1cc(C(C(=O)NC2CCCCC2)N(C(=O)Cc2c[nH]c3ccccc23)c2ccc(C)cc2)cc(OC)c1OC (configuration not stated),14.3,25.8*,-0.2,14.0,5.2
COc1ccccc1NC(=O)Nc1nc(CC(=O)Nc2cccc(F)c2)cs1,18.5,28.3*,0.4,12.6,6.2
O=c1oc2ccc(Cl)cc2cc1-c1nnc(Nc2cccc(C(F)(F)F)c2)s1,4.4,-2.1,0.0,-3.8,-2.7
Cc1ccc(NC(=O)CSc2nnc(NC(=O)C3CC3)s2)cc1C,11.3,20.7*,0.1,-0.6,-0.2
Cc1ccc(NC(=O)CSc2ccc3c(c2)OCCO3)c(O)c1,-9.4,-0.6,1.5,-0.9,-0.3
